High-throughput results: PubChem, The Scripps Research Institute Molecular Screening Center
M1 ag: human M1 muscarinic receptor agonists, primary screen, Fluo-8 calcium fluorescence, CHO-K1 cells, HTS; Muscarinic acetylcholine receptor M1 (Homo sapiens), P11229; CHO-K1 hM1, agonist mode; 0% DMSO, 100% acetylcholine EC100; activation, % at 3 µM; 360,000 compounds, 0.33% hits;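 active means activation above the run's mean compound activation plus 3 SD, cut at about 16% in these data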;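 further: peak over basal fluorescence ratio within a 140 s kinetic read after compound addition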
Target sequence (P11229 whole entry, looked up): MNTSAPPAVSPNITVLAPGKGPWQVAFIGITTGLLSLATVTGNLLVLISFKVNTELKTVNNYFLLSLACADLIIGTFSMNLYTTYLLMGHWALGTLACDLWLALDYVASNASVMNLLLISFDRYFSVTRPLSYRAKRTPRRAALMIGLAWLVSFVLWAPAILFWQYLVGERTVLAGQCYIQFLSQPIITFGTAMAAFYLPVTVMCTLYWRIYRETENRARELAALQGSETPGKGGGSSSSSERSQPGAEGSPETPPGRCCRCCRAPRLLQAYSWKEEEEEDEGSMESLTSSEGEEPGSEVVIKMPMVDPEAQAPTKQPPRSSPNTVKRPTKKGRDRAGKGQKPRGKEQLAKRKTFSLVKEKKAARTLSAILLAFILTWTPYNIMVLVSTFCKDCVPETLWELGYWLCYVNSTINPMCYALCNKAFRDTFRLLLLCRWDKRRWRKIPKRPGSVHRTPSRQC
CHO-K1 Ca antag: nonselective inhibitor or artifact in parental CHO-K1 cells. AID 602250. inhibition, % at 3 µM. ATP-induced calcium, Fluo-8 fluorescence. 360,000 compounds, 0.6% hits;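 active means inhibition above a per-plate cutoff, the plate's mean sample inhibition plus 3 SD, cut at about 24% in these data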;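 further: 0% = DMSO plus EC80 ATP and 100% = DMSO alone without ATP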
CHO-K1 Ca ag: counter-screen for M1 agonists: effect in parental CHO-K1 cells | Fluo-8 calcium fluorescence; scaled to maximal ATP response, vehicle zero | activation, % at 3 µM | 360,000 compounds, 0.48% hits; in the data active means activation above about 15%;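 further: untransfected CHO-K1 host cells lacking M1 receptor as counterscreen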
CHO-K1 Ca PAM: nonselective calcium activators in parental CHO-K1 cells, primary screen, counter-screen for M1 PAM project, cell-based, Fluo-8 calcium fluorescence, full deck, 1536-well | ATP EC20; 0% at ATP EC20, 100% at ATP max | activation, % at 3 µM | 360,000 compounds, 0.02% hits;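 active means activation above the run cutoff, the mean activation of all test compounds plus 3 SD, cut at about 40% in these data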;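 further: peak over basal fluorescence ratio in a 140 s read after ATP addition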
M1 antag: human M1 muscarinic receptor antagonists, primary screen, CHO-K1 cells, Fluo-8 calcium fluorescence, 1536-well | AID 588852, 2011 | Muscarinic acetylcholine receptor M1 (Homo sapiens), P11229 | 360,000 compounds, 1.3% hits | CHO-K1 hM1, ACh EC80 antagonist | inhibition, % at 3 µM;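 active means percent inhibition above its own plate's cutoff, namely the mean of that plate's compound wells plus 3 SD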;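 further: peak over basal fluorescence ratio during 140 s after agonist addition; 0% = ACh EC80 plus DMSO and 100% = DMSO alone without agonist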
M1 PAM: human M1 muscarinic receptor positive allosteric modulators, primary screen, CHO-K1 cells, Fluo-8 calcium fluorescence, 1536-well | CHO-K1 hM1, ACh EC20; 0% = ACh EC20, 100% = maximal ACh | Muscarinic acetylcholine receptor M1 (Homo sapiens), P11229 | 360,000 compounds, 0.088% hits | activation, % at 3 µM | AID 588819, 2011; in the data active means activation above about 19%, passing the limit was not always enough
Starred values were filed as active, the others as inactive; . = no result shown. Only some compounds are listed: those with a hit (about 2.4% of all), similar ones and a draw of the others.

SMILES	M1 ag	CHO-K1 Ca antag	CHO-K1 Ca ag	CHO-K1 Ca PAM	M1 antag	M1 PAM
CCOCCCNC(=O)c1c(C)[nH]c(C(=O)OCC)c1C	-4	10	0	1	-1	3
COc1ccc(N(C)S(=O)(=O)c2cccc(C(=O)OCC(=O)Nc3cc(C)ccc3OC)c2)cc1	1	6	8	7	36*	-20
O=C1CC(c2cccnc2)c2cc3c(cc2N1)OCCO3 (stereo not given)	-1	11	0	-6	39*	-9
Cc1cc(NC(=O)CS(=O)(=O)c2cn(Cc3cccc(F)c3)c3ccccc23)no1	17*	-2	2	7	-9	20
N#C/C(=N\Nc1cccc(C(F)(F)F)c1)C(=O)c1csc(-c2cccnc2)n1	12	24*	10	-1	8	3
CC(c1nccs1)N(C)C(=O)CCc1nnc(CCc2ccccc2)o1 (stereo not given)	-3	-17	1	17	-13	10
COc1ccc(CCNC(=O)c2cc(-c3ccncc3)nc3c(Cl)cccc23)cc1OC	-3	-4	5	-15	38*	-12
CCCCCC[N+](C)(C)CCSSCC[N+](C)(C)CCCCCC	-8	-14	1	24	-9	10
O=C(CC(=O)c1ccccc1)c1ccccc1	-2	-4	0	18	2	4
CCN(CC)c1ccc(/C=C/c2cc(-c3ccccc3)c3ccccc3n2)cc1	18*	11	9	-2	36*	-2
COc1ccc(N=Cc2c(O)c3ccccc3n2C(C)=O)cc1	-4	-4	0	3	-5	4
Cn1c(=O)[nH]c(=O)c2c1nc(N1CCc3ccccc3C1)n2CCSc1nc2ccccc2s1	-2	-14	0	24	-16	16
CN1CCN(c2nc(-c3ccccc3)cc(C(F)(F)F)n2)CC1	-4	7	0	-2	43*	-19
Cn1c(CCN2CCN(c3ccccn3)CC2)nc2cc(NC(=O)COc3ccc(Cl)cc3)ccc21	1	5	14	1	95*	-24
CN1CCN(S(=O)(=O)Cc2ccc(Cl)cc2)CC1	-6	3	7	1	-4	5
CCOC(=O)C1CCCN(CC(=O)Nc2cc(C)cc(C)c2)C1 (stereo not given)	3	-21	0	6	-18	13
O=C(Nc1ccc(S(=O)(=O)N2CCCC2)cc1)c1ccccc1	-4	6	1	4	5	1
CN(C)S(=O)(=O)c1ccc(Cl)c(C(=O)NNC(=O)c2ccc3c(c2)OCO3)c1	0	-22	1	17	-9	4
Cc1ccccc1C1=NC(C(F)(F)F)(C(F)(F)F)c2c(n(C)c(=O)n(C)c2=O)N1	-4	8	1	-2	0	-1
Cc1c(CCOC(=O)c2cc([N+](=O)[O-])cc([N+](=O)[O-])c2)sc[n+]1CC(=O)c1ccccc1	-6	-14	0	10	32	-16
COc1ccc(C(=O)COC(=O)CCN2C(=O)C3C4CCC(C4)C3C2=O)cc1 (stereo not given)	-4	24*	0	-17	6	-7
CCOc1ccc2ncc(S(=O)(=O)c3ccc(C)cc3)c(N3CCC4(CC3)OCCO4)c2c1	-5	-1	4	17	35*	-19
COc1ccc(C2CCCN2C(=O)Nc2cccc(C(C)=O)c2)cc1OC (stereo not given)	0	26*	0	-6	22	-6
O=C(CN1CCCCCC1)N1c2ccccc2Sc2ccccc21	-6	-4	16*	14	99*	-23
CCOC(=O)c1cc(-c2ccc(OC)cc2)nn1-c1ccc(C(=O)O)cc1	-2	-12	0	18	-2	10
SMILES	M1 ag	CHO-K1 Ca antag	CHO-K1 Ca ag	CHO-K1 Ca PAM	M1 antag	M1 PAM
C/C(=N\NC(=O)CN1CCN(S(=O)(=O)c2ccc(C)cc2)CC1)c1ccc(O)cc1	-2	-3	1	-11	-10	5
Cc1ccc(CNC(=O)COc2cccc3c2OC(C)(C)C3)cc1	-3	6	-1	-10	3	-3
COc1cc(OC)cc(-c2cc3nc(C)c(CCC(=O)O)c(C)n3n2)c1	2	39*	0	-10	-8	5
O=C(O)c1cccc([N+](=O)[O-])c1C(=O)Nc1cccc2ccccc12	-2	24*	-1	-23	4	-1
COC(=O)C1CCN(Cc2ccc(C)cc2)CC1	-6	4	-1	0	-17	10
O=C(/C=C/c1cccs1)Nc1cccc(NC(=O)/C=C/c2cccs2)n1	-3	14	6	6	47*	-22
COc1ccccc1CCN1CCCC(CN(C)C(=O)c2ccco2)C1 (stereo not given)	-6	-13	0	13	34	-18
Cc1cccc2cc(CN(CCN3CCOCC3)C(=O)Nc3ccccc3F)c(=O)[nH]c12	-4	30*	1	-14	-8	1
CC(=O)C[C@@H](O)CC(=O)[C@@H]1OC(=O)[C@@H](C)C/C=C\Cc2ccccc21	-3	-27	1	22	-8	11
CC(C)(C)c1ccc(C(=O)NCCC(=O)NCc2ccc(F)cc2)cc1	-1	-1	0	12	-2	3
COC(=O)c1ccc(NC(c2ccc(Cl)cc2)P(=O)(OC)OC)cc1 (stereo not given)	-9	-10	2	23	3	-3
COc1cc(C(=O)NCC(c2cccs2)N2CCOCC2)cc(Br)c1OCc1ccccc1 (stereo not given)	-5	-2	0	4	2	3
CCOC(=O)C1CCCN(C(=S)NC2CCCCC2)C1 (stereo not given)	39*	-16	1	13	2	-8
COc1ccnc(Oc2ccccc2)c1C(N)=O	-2	27*	0	-13	-5	6
COc1ccc(CN2CCCC(C(=O)c3cccc(C(F)(F)F)c3)C2)cc1O (stereo not given)	-15	-6	0	13	31	-36
O=C(NCC1CCCO1)c1ccccc1OCc1ccc(F)cc1 (stereo not given)	-2	10	23*	-2	-8	8
